The results in this text go back to PubChem BioAssay AID743149 (Broad Institute, 2013).

The structures appear in SMILES notation. Results with a measured potency or affinity are listed apart. Unmarked numbers belong to inactive results. No rule for the calls is given here.

A short description of the experiment: cytotoxicity in OV-90 ovarian cancer cells, dose response, PAX8 inhibitor project, cell-based, plate reader, dry powder, SA8 (AID 743149). Particulars: series mostly up to 35 µM; activity change, negative = cytotoxicity: at the top concentration.
With `CCCC#Cc1ccc([C@@H]2[C@@H](C#N)N(S(=O)(=O)c3cccc(F)c3)[C@H]2CO)cc1`, the “activity change, negative = cytotoxicity” value was 2.97%.

For the compound `C[C@H](CO)N1C[C@H](C)[C@@H](CN(C)Cc2ccc(-c3ccccc3)cc2)Oc2ccc(NS(=O)(=O)c3ccccc3)cc2CC1=O`, the “activity change, negative = cytotoxicity” value was -47.5%.

Consider `N#C[C@@H]1[C@@H](c2ccc(C#Cc3ccccc3F)cc2)[C@H](CO)N1C(=O)C1CCCCC1`, for which the “activity change, negative = cytotoxicity” value is -43.7%.

On to `C[C@@H]1CN([C@H](C)CO)C(=O)CCCn2nncc2CO[C@H]1CN(C)Cc1ccc(Oc2ccccc2)cc1`, for which the “activity change, negative = cytotoxicity” value was -0.398%.

In the case of `O=C1/C(=C/c2cccc(Br)c2)SC(=S)N1CCC(=O)N(CCO)c1ccccc1`, the “activity change, negative = cytotoxicity” value is -27% [at 50 µM].

For `C[C@@H]1CN([C@H](C)CO)C(=O)CCCn2cc(nn2)CO[C@H]1CN(C)C(=O)Nc1ccc(-c2cccs2)cc1`, the “activity change, negative = cytotoxicity” value was 18%.

In the case of `O=C(NCCc1ccccc1)c1ccc2c(c1)OCCCO2`, the “activity change, negative = cytotoxicity” value is -8.48% [at 50 µM].

As to `O=C(C[C@H]1CC[C@H]2[C@@H](COC[C@@H](O)CN2S(=O)(=O)c2cccc(Cl)c2)O1)Nc1ccc(-c2ccccc2)cc1`, the “activity change, negative = cytotoxicity” value is -8.29%.

In the case of `COc1cccc(C#Cc2ccc([C@@H]3[C@H](C#N)N(C(=O)c4ccccn4)[C@H]3CO)cc2)c1`, the “activity change, negative = cytotoxicity” value was -24.5%.

On to `N#C[C@@H]1[C@H](c2ccc(C#CC3CCCC3)cc2)[C@H](CO)N1C(=O)Nc1ccc(F)cc1`, for which the “activity change, negative = cytotoxicity” value is -2.68%.

For the compound `COCC(=O)N1[C@H](CO)[C@H](c2ccc(-c3cccnc3)cc2)[C@@H]1C#N`, the “activity change, negative = cytotoxicity” value was 13.5%.

`C[C@H](CO)N1C[C@H](C)[C@H](CN(C)C(=O)Nc2ccc(-c3cccs3)cc2)OCc2cnnn2CCCC1=O`: the “activity change, negative = cytotoxicity” value is 24.2%.

With `N#C[C@H]1[C@@H](c2ccc(C3=CCCC3)cc2)[C@@H](CO)N1C(=O)NC1CCCCC1`, the “activity change, negative = cytotoxicity” value is 6.36%.

In the case of `N#C[C@@H]1[C@@H](c2ccc(C3=CCCCC3)cc2)[C@@H](CO)N1C(=O)NC1CCCCC1`, the “activity change, negative = cytotoxicity” value was 6.88%.

With `O=C(CN1C(=O)c2ccccc2S1(=O)=O)c1ccccc1Cl`, the “activity change, negative = cytotoxicity” value is 3.21% [at 50 µM].

Regarding `O=C(CN1C(=O)c2ccccc2S1(=O)=O)c1ccc(Cl)cc1Cl`, the “activity change, negative = cytotoxicity” value is 31.7% [at 50 µM].

For the compound `C[C@H](CO)N1C[C@H](C)[C@@H](CN(C)S(=O)(=O)c2ccc(Cl)cc2)OCCCC[C@H](C)Oc2ccc(NS(=O)(=O)c3ccccc3)cc2C1=O`, the “activity change, negative = cytotoxicity” value is -43.1%.

On to `C[C@H](CO)N1C[C@H](C)[C@@H](CN(C)Cc2ccc(-c3ccccc3)cc2)Oc2ccc(NC(=O)C3CC3)cc2CC1=O`, for which the “activity change, negative = cytotoxicity” value is 1.99%.

For `COc1cccc(C#Cc2ccc([C@H]3[C@@H](CO)N(C(=O)C4CCCC4)[C@H]3C#N)cc2)c1`, the “activity change, negative = cytotoxicity” value is -21.9%.

As to `O=C(Nc1ccc(OCC(F)(F)C(F)F)c(C(F)(F)F)c1)c1ccccc1O`, the “activity change, negative = cytotoxicity” value was 14.1% [at 50 µM].

Regarding `COc1ccc(S(=O)(=O)Nc2ccc3c(c2)CC(=O)N([C@@H](C)CO)C[C@@H](C)[C@@H](CN(C)Cc2ccc(-c4ccccc4)cc2)O3)cc1`, the “activity change, negative = cytotoxicity” value was -6.31%.

Turning to `N#C[C@H]1[C@@H](c2ccc(C#Cc3cccc(F)c3)cc2)[C@@H](CO)N1C(=O)C1CCCC1`, the “activity change, negative = cytotoxicity” value was 10.2%.

In the case of `C[C@H](CO)N1C[C@H](C)[C@@H](CN(C)S(=O)(=O)c2ccc(-c3ccccc3)cc2)OCc2cn(nn2)CCCC1=O`, the “activity change, negative = cytotoxicity” value is 14.8%.

Regarding `CCN(CC(=O)Nc1c(F)cccc1F)C(=O)c1cc(S(=O)(=O)N(C)C)ccc1N1CCCC1`, the “activity change, negative = cytotoxicity” value was 8.98% [at 50 µM].

`O=C1/C(=C/c2ccccc2)SC(=S)N1CC(=O)N1CCCCC1c1cccnc1` (stereo unspecified): the “activity change, negative = cytotoxicity” value is 36.8% [at 50 µM].

With `COc1ccccc1C#Cc1ccc([C@@H]2[C@@H](C#N)N(C(=O)C3CCCCC3)[C@H]2CO)cc1`, the “activity change, negative = cytotoxicity” value was -6.03%.

Turning to `CCCC#Cc1ccc([C@H]2[C@@H](CO)N(C(=O)C3CCCCC3)[C@H]2C#N)cc1`, the “activity change, negative = cytotoxicity” value was -38.6%.

Take `COc1cccc(C#Cc2ccc([C@@H]3[C@@H](C#N)N(C(=O)C4CCCCC4)[C@H]3CO)cc2)c1`: the “activity change, negative = cytotoxicity” value was -11.9%.

`Cc1ccc(S(=O)(=O)Nc2ccc3c(c2)C(=O)N([C@H](C)CO)C[C@@H](C)[C@H](CN(C)Cc2ccc(C(F)(F)F)cc2)OCCCC[C@H](C)O3)cc1`: the “activity change, negative = cytotoxicity” value was -30.4%.

As for `O=C1/C(=C/c2ccccc2F)SC(=S)N1CC(=O)N1CCCCC1c1cccnc1` (stereo unspecified), the “activity change, negative = cytotoxicity” value is -23% [at 50 µM].

`Cc1ccccc1OCC(=O)Nc1cccc(C(=O)O)c1`: the “activity change, negative = cytotoxicity” value is 22.8% [at 50 µM].
